Laboratory results from PubChem BioAssay (NCATS).
Records with an inconclusive call do not appear. The source made the active and inactive calls. The call rests on the fitted dose curve; in most records, active means well fitted curve in the direction sought with a large enough effect; inconclusive means small, poorly fitted or top-dose-only effect, or another doubt; inactive means no such curve, though single readings can be large; an effect the other way counts as inactive or inconclusive.

Assays:
[1] = qHTS to identify inhibitors of the type 1 interferon - major histocompatibility complex class I in skeletal muscle: primary screen against the NCATS LOPAC collection (AID 1347405);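 further: lytic HiBiT luminescence reporting HLA-B protein level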; further: potency means the concentration at half of the fitted maximal effect
Outline: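 Immortalized human C25cl48 myoblasts with HiBiT knocked into endogenous HLA-B*08:01 were stimulated with 4.0 ng/ml IFN-beta and given compounds in a 7-point, 1:4.3 titration from 46 uM final; after 24 hrs, lytic HiBiT luminescence was read.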

[2] = qHTS for inhibitors of adenylyl cyclases using a fission yeast platform: a pilot screen against the NCATS LOPAC library (AID 1347410)
Outline: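 Fission yeast qHTS: CHP2027 cells (AC9-GNAS-PDE4D2, fbp1-GFP), 5x10^6 cells/mL working density, EMM + His/Lys/Ura; LOPAC at up to 57 µM final; 18 h dark, 30C; GFP by laser cytometry. DPI positive control, DMSO vehicle.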

[3] = Validation qHTS assay for inhibitors of Activation Induced Cytidine Deaminase (AID): UDG Counterscreen signal (AID 1347427)
Outline: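 Counterscreen read of UDG activity (2 U/mL, 4/3x) in the FRET deamination format with AID (1 uM, 4/3x), DJC20/DJC23 substrates (250 nM, 4x), 4 h at room temperature. NaOH stop, fluorescence at 560 ex/665 em.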

[4] = biological target: Single-stranded DNA cytosine deaminase (Homo sapiens) (UniProt Q9GZX7); assay: Validation qHTS assay for inhibitors of Activation Induced Cytidine Deaminase (AID): AID signal (AID 1347429)
Outline: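 AID and UDG were combined and compounds added at final up to 114 uM, then DJC20/DJC23 FRET substrate was added for 4 hr at room temperature. NaOH was then added for 30 min before fluorescence was read at 540/590 nm.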

[5] = Primary qHTS for inhibitors of La Crosse Virus (LACV) - induced cell death in SH-SY5Y cells (AID 1508616);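 further: top concentration of the series differs between compounds; higher means more rescue of cells from virus-induced death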
Outline: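 Luminescent ATP readout (ATPLite 1step, 5 min room temperature) measured rescue from LACV-induced death after 6 days of infection at 0.01 MOI; normalized to infected DMSO wells and uninfected DMSO wells.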

Measured: Potency

Sequence of Single-stranded DNA cytosine deaminase (Homo sapiens) (Q9GZX7 whole entry, looked up): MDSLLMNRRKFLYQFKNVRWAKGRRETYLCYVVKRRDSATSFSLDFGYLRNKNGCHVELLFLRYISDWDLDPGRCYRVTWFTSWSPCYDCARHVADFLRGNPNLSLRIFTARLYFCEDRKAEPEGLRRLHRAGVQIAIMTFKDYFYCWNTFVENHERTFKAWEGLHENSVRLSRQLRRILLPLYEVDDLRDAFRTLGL

CC(C)(C)NCC(O)COc1cccc2[nH]c(=O)[nH]c12 (stereo not given)
inactive: all assays above

O=C(O)C1CCCNC1 (stereo not given)
inactive: all assays above

NC(Cc1cccc(-c2ccccc2CP(=O)(O)O)c1)C(=O)O (stereo not given)
inactive: all assays above

CN1Cc2sccc2C(c2ccc(O)c(O)c2)C1 (stereo not given)
inactive: all assays above

NC1(C(=O)O)CC1
not listed: [4]
inactive: all other assays above

NC(N)=N[C@@H](CCC(=O)O)C(=O)O
not listed: [4]
inactive: all other assays above

NS(=O)(=O)c1cccc2c1c([N+](=O)[O-])cc1nc(O)c(O)nc12
not listed: [4]
inactive: all other assays above

O=C(O)C1CCNCC1
not listed: [4]
inactive: all other assays above

N[C@@H](Cc1ccc(F)cc1)C(=O)O
not listed: [4]
inactive: all other assays above

CCCn1c(=O)c2[nH]c(-c3ccc(S(=O)(=O)O)cc3)nc2n(CCC)c1=O
not listed: [4]
inactive: all other assays above

NC(N)=NC(N)=Nc1cccc(Cl)c1
not listed: [4]
inactive: all other assays above

C[C@H](O)C(=O)C1=Nc2c(nc(N)[nH]c2=O)NC1
not listed: [4]
inactive: all other assays above

O=C(O)Cc1ccc(O)c(O)c1
not listed: [4]
inactive: all other assays above

C=C1C(=O)O[C@@H]2[C@H]3O[C@]3(C)CCC=C(C)CC[C@@H]12
inactive: [2] | [3] | [5]
active: [1] 14.1 µM
